Data: PubChem BioAssay AID651703 (Broad Institute, 2012)
In all, about 1,200 compounds went through this assay and about 970 (81%) were called active. The rule behind the calls is not given here. The set was probably picked from earlier hits. A selection follows. Results with a measured potency or affinity are listed apart.

What follows are compounds tested against Transforming acidic coiled-coil-containing protein 3 (Homo sapiens) (UniProt Q9Y6A5) (assay: ARNT/TACC3 interaction disruptors, potency, confirmation, biochemical, AlphaScreen, cherry-picked samples (AID 651703;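 note: TACC3 partner is the GST-tagged E629A mutant dimer; hits lower the signal meaning they disrupt ARNT binding to TACC3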)). Settings: AlphaScreen His-ARNT PAS-B / GST-TACC3 binding, luminescence; series mostly up to 68 µM.

outcome, inactive:
Clc1ccc(SCc2cc(N3CCOCC3)nc(-c3ccccn3)n2)cc1, CCOc1cc(/C=N/Nc2ncc(C)c(=O)[nH]2)ccc1O, O=C1C2CCCCN2C(=O)N1CCCCN1CCN(c2cccc(Br)c2)CC1 (stereo unspecified), O=C(CCC(=O)c1cccs1)OCc1nnc(-c2ccccc2)o1, CCc1c(C)nc(Nc2nc(C)c3ccc(OC)cc3n2)[nH]c1=O, CCN(C(=O)CSc1nccn1C)c1cccc2ccccc12, COc1cc2c(cc1OC)C(Cc1ccccc1[N+](=O)[O-])=NCC2, O=C(Nc1nnc(-c2ccccc2)s1)c1cc(-c2ccccc2)on1, CCSc1nnc(NC(=O)C2CCCCC2C(=O)O)s1 (stereo unspecified), C[C@H](CO)N1C[C@H](C)[C@@H](CN(C)C(=O)Nc2ccc3c(c2)OCO3)Oc2ccc(NC(=O)CCN3CCOCC3)cc2CC1=O, CC(C)NC(=O)Nc1cccc2c1O[C@H](CN(C)C(=O)Nc1ccc(C(F)(F)F)cc1)[C@@H](C)CN([C@@H](C)CO)C2=O, C[C@@H]1CN([C@H](C)CO)C(=O)Cc2cc(NC(=O)Nc3cccc4ccccc34)ccc2O[C@@H]1CN(C)Cc1ccc(C(=O)O)cc1, C[C@H]1CN([C@@H](C)CO)C(=O)Cc2cc(NC(=O)Nc3cccc4ccccc34)ccc2O[C@H]1CN(C)CC1CCCCC1, C[C@@H]1CN([C@@H](C)CO)C(=O)c2cc(NC(=O)C3CC3)ccc2O[C@H]1CN(C)C(=O)Nc1ccc(F)cc1, COCCCN=Cc1c(-c2ccccc2)[nH]n(-c2nc3ccccc3s2)c1=O, COc1ccc(-c2[nH]ncc2/C=N\NC(=O)c2cccs2)cc1OC, C#CCOc1ccc(OC)cc1C(c1c(C)[nH][nH]c1=O)c1c(C)[nH][nH]c1=O, CCOc1ccc(Cl)cc1C(c1c(C)[nH][nH]c1=O)c1c(C)[nH][nH]c1=O, CCCN(C)C[C@@H]1Oc2ncc(C#CCC(C)C)cc2C(=O)N([C@@H](C)CO)C[C@H]1C, O=C(O)c1ccccc1-c1ccccc1C(=O)Nc1ccc2c(c1)[nH]c(=O)c1ccccc12, O=C(Nc1nc2ccccc2s1)c1cc(-c2ccccc2)on1, Cc1onc(-c2c(Cl)cccc2Cl)c1C(=O)Nc1ccc(N2CCOCC2)cc1, Cc1ccc(C(=O)Oc2ccc(/C=C3\C(=N)N4N=C(N5CCOCC5)SC4=NC3=O)cc2)cc1, O=C1CCN(Cc2ccccc2)C=C1c1ccc(C(F)(F)F)cc1, Cc1cccc(Oc2nc(-c3ccccn3)nc3ccccc23)c1, Nc1cc2cccnc2cc1Cl, O=C(C[C@H]1C=C[C@@H](NC(=O)Nc2ccc3c(c2)OCO3)[C@H](CO)O1)NCc1ccc(Cl)cc1, N#CC1=C(N)Oc2n[nH]c(-c3ccccn3)c2C1c1c(F)cccc1Cl (stereo unspecified), CCN(CC)C(=O)[C@H]1C[C@H](CC(=O)NCc2ccc(OC)c(OC)c2)C(=O)N2CCc3c([nH]c4ccc(Cl)cc34)[C@]12C, CN1CCN(S(=O)(=O)c2cccc(C(=O)Nc3sccc3C(N)=O)c2)CC1, O=C(NCC1CCCCC1)c1cc(-c2ccccc2)on1, COC(=O)c1sc(N)c(C(=O)OC)c1Cn1ncc(Cl)c(Cl)c1=O, Cc1ccccc1CNC(=O)c1cc(-c2ccccc2)on1, CC1=NN(c2ccccc2C)C(=O)C1, COc1cc(NC(=O)C(=O)Nc2ccc3nc4n(c(=O)c3c2)CCCCC4)cc(OC)c1OC, CN(C)c1ccc2c(c1)[C@@H]1C[C@@H](CC(=O)N3CCOCC3)O[C@@H](CO)[C@@H]1O2, O=C(C[C@H]1C[C@H]2c3cc(NC(=O)NC4CCCCC4)ccc3O[C@H]2[C@H](CO)O1)NCc1ccccc1, Clc1nssc1=Nc1nncs1, COCCNC(=O)C[C@@H]1C[C@H]2c3cc(NC(=O)C4CCOCC4)ccc3O[C@H]2[C@H](CO)O1, COc1ccccc1OCc1nc(C#N)c(NCCCn2ccnc2)o1, Cc1coc2c(C)c3oc(=O)c(CCC(=O)N[C@@H](C)C(=O)N[C@@H](Cc4ccccc4)C(=O)O)c(C)c3cc12, Cc1c(CC(=O)NCCCCCC(=O)O)c(=O)oc2cc3occ(-c4ccccc4)c3cc12, Cc1c(CCC(=O)O)c(=O)oc2c(C)c3occ(-c4ccc(Cl)cc4)c3cc12, COc1ccc(N(C(C)=O)c2nc3ccccc3[nH]2)cc1, Cc1cc(C)n(S(=O)(=O)c2ccc(Cl)cc2)n1, O=C(CCc1ccccc1)Nc1nnc(-c2ccccn2)o1, CC(=O)Nc1ccc2nc3ccccc3nc2c1, Cc1ccc(NC(=O)c2cc(-c3ccccc3)on2)cn1, Cc1ccc(C2CCN(C(=S)Nc3cccc(C)c3)C2)cc1 (stereo unspecified), CO[C@H]1CN(C)C(=O)c2cc(NC(=O)NC3CCCCC3)ccc2OC[C@H](C)N(CC2CC2)C[C@@H]1C, CCCNC(=O)Nc1ccc2c(c1)OC[C@H](C)N(C(=O)c1ccccc1F)C[C@@H](C)[C@@H](OC)CN(C)C2=O, CO[C@@H]1CN(C)C(=O)c2cc(NC(=O)c3ccccc3)ccc2OC[C@@H](C)N(C(=O)C2CC2)C[C@H]1C, O=C(Nc1ccc2ccccc2n1)c1cc(-c2ccccc2)on1, Cc1cccc(NC(=O)c2cc(-c3ccccc3)on2)n1, CN1/C(=N\O)c2cccc3cccc1c23, O=C(C[C@@H]1C[C@@H]2c3cc(NC(=O)C4CCOCC4)ccc3O[C@@H]2[C@H](CO)O1)NCc1cccnc1, CC(C)NC(=O)N1[C@H](CO)[C@@H]2c3ccccc3NC[C@@H]21, O=C(Nc1ncc(-c2ccccc2)o1)c1cc(-c2ccccc2)on1, COC(=O)C[C@@H]1C[C@H]2c3cc(N(C)C)ccc3O[C@H]2[C@@H](CO)O1, COc1ccc(OC)c(NC(=O)COC(=O)Cn2nnc(-c3ccccc3)n2)c1, COC(=O)c1[nH]c2cc(OC)c(OC)cc2c1NC(=O)Oc1ccccc1, C[C@@H]1CN([C@@H](C)CO)C(=O)c2cc(NC(=O)C3CCCCC3)ccc2O[C@@H](C)CCCCO[C@@H]1CN(C)C(=O)NC1CCCCC1, C[C@H](CO)N1C[C@H](C)[C@H](CN(C)C(=O)Nc2cccc3ccccc23)OCCCC[C@H](C)Oc2ccc(NC(=O)CCCN(C)C)cc2C1=O, CC(C)NC(=O)Nc1ccc2c(c1)C(=O)N([C@H](C)CO)C[C@@H](C)[C@@H](CN(C)C(=O)Nc1ccccc1)OCCCC[C@@H](C)O2, C[C@@H]1CN([C@@H](C)CO)C(=O)c2cc(NC(=O)CCCN(C)C)ccc2O[C@@H](C)CCCCO[C@H]1CN(C)C(=O)Nc1cccc2ccccc12, CC(C)NC(=O)N(C)C[C@H]1OCCCC[C@H](C)Oc2ccc(NC(=O)Cc3ccccc3)cc2C(=O)N([C@H](C)CO)C[C@H]1C, CC(C)NC(=O)Nc1ccc2c(c1)C(=O)N([C@@H](C)CO)C[C@H](C)[C@@H](CN(C)C)OCCCC[C@H](C)O2, O=C(c1cc(-c2ccccc2)on1)N1CCC(N2CCCC2)CC1, O=C(Nc1nc(-c2ccccc2)cs1)c1cc(-c2ccccc2)on1, COc1ccc(-c2cnc3c(c2)C(=O)N([C@@H](C)CO)C[C@H](C)[C@@H](CN(C)Cc2cccnc2)O3)cc1, C[C@@H]1CN([C@H](C)CO)C(=O)c2cccc(NC(=O)c3ccncc3)c2O[C@@H]1CN(C)Cc1ccc(-c2ccccc2)cc1, COc1ccc(S(=O)(=O)Nc2ccc3c(c2)C(=O)N([C@H](C)CO)C[C@H](C)[C@H](CN(C)S(=O)(=O)c2ccc(C)cc2)O3)cc1, CNC[C@@H]1Oc2c(NS(=O)(=O)c3cccs3)cccc2C(=O)N([C@@H](C)CO)C[C@H]1C, C[C@@H]1CN([C@H](C)CO)C(=O)c2cc(NS(C)(=O)=O)ccc2O[C@@H]1CN(C)S(=O)(=O)c1ccc(F)cc1, O=C(CN1CCCCCC1)Nc1ccccc1[N+](=O)[O-], Cc1nnc(NC(=O)CSc2nnc(CNC(=O)c3ccc(S(=O)(=O)N(C)C)cc3)o2)s1, CCN(CC(=O)NCc1cccs1)CC(=O)Nc1cccc(S(N)(=O)=O)c1, Cc1c(CC(=O)NCC(=O)NCC(=O)O)c(=O)oc2cc3oc4c(c3cc12)CCCC4, Cc1cc(F)ccc1NS(=O)(=O)c1cccc2nsnc12, CC(=O)NC1=NC(=O)/C(=C/c2cn(C(C)=O)nc2-c2ccccc2)S1, Cc1ccc(-c2nc(C)sc2CC(=O)NCc2ccco2)cc1, Cc1cc(=O)n(-c2ccc(O)cc2)[nH]1, O=C(NCC1CCCO1)c1onc(CSc2ccc(F)cc2)c1C(=O)O (stereo unspecified), Cc1cc(C)c(S(=O)(=O)N2CCCC2=O)c(C)c1N(C)S(C)(=O)=O, O=C(C[C@H]1C=C[C@@H](NC(=O)C2CC2)[C@@H](CO)O1)Nc1nccs1, Cc1[nH]n2c(=O)c3c(nc2c1-c1ccccc1)CCC3, COc1cc(/C=C2\S/C(=N/S(=O)(=O)c3ccccc3)NC2=O)c([N+](=O)[O-])cc1OC, COc1ccc(Cc2nnc(N/N=C(\C)c3ccccc3)[nH]c2=O)cc1OC, O=C(CSc1nnc(-c2ccccn2)o1)Nc1ccccc1C(F)(F)F, O=C(c1cc(-c2ccccc2)on1)N1CCc2cccnc21, CN1CCN(C(=O)c2cc(-c3ccccc3)on2)CC1
